# D1 ag: agonists of human D1 dopamine receptor | activation, % at 2 µM | HEK293 T-REx D1 cells, calcium flux, agonist mode | 360,000 tested, 1% active; also: 0% is about no effect
# Target sequence (P21728 whole entry, looked up): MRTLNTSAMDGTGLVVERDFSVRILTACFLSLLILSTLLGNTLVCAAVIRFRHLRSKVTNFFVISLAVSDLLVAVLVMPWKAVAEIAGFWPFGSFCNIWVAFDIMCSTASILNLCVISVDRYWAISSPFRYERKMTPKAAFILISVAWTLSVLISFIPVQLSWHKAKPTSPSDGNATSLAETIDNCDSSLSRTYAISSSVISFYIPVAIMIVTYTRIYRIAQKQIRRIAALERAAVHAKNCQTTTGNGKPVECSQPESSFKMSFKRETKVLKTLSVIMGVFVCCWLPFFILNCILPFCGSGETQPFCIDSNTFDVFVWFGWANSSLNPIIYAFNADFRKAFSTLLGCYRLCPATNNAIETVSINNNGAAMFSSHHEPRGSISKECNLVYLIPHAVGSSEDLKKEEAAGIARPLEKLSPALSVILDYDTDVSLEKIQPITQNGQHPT
#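 Agonism was scored from calcium flux recorded over 180 s (1 read/s) after pintool compound addition, following a 10-cycle baseline. Cells were inducible force-coupled HEK293 TREx D1, plated overnight at 30 C and loaded with no-wash calcium dye.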
# D1 PAM: human D1 dopamine receptor positive modulation; P21728; HEK293 TREx D1 cells, calcium flux, dopamine EC20 potentiation; potentiation, % at 10 µM; 360,000 tested, 0.036% active; in the data active = potentiation above about 30%; also: 0% is about no effect
# TRHR ag: TRH receptor (human) agonism | P34981 | TRHR cells, calcium flux fluo-8, FDSS agonist mode | activation, % at 2 µM | 360,000 tested, 0.18% active | AID 493084; also: 0% is about no effect
#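 Read-out: compound-evoked intracellular calcium rise in TRHR cells, fluo-8 dye, kinetic FDSS fluorescence at 1 s/cycle following a 10-cycle baseline. Cells cultured overnight before dye loading (30 min–1.5 h, RT).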
# TRHR enhancer: allosterically enhances the human TRH receptor; 360,000 tested, 0.66% active; TRHR cells, fluo-8 calcium fluorescence, EC20 TRH enhancement; AID 493056; enhancement, % at 2 µM; P34981; in the data active = enhancement above about 30%; also: 0% is about no effect
#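 TRHR-expressing cells loaded with fluo-8 calcium dye were read kinetically (ex 480/em 530) during compound addition, then stimulated with an EC20 of TRH (10 nM final). Enhancement of the Gq-mediated intracellular calcium response was scored.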
# D1 antag: antagonists of human D1 dopamine receptor. HEK293 TREx D1 cells, calcium flux, dopamine EC80; hits give low values. P21728. AID 504652. 360,000 tested, 3.2% active. activity change, negative = inhibition, % at 10 µM; in the data active = activity change below about -30%; also: % is scaled to controls: 0 for no effect and ±100 for the full control effect
#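 Antagonism measured as reduced calcium response to an EC80 dopamine addition following 180 s compound pre-read; cells were inducible HEK293 Trex D1 plated overnight at 30 C, read kinetically at 1 cycle/sec.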
# Starred values were filed as active, the others as inactive; / = no result given. An excerpt weighted towards active compounds, which were near 4.6% of everything screened. Rule as the data show it, unless noted: active = activation above about 30%; inactive = the rest.
SMILES,D1 ag,D1 PAM,TRHR ag,TRHR enhancer,D1 antag
Cc1ccc(NC(=O)CN(C)C(=O)c2ccc(C(F)(F)F)cc2)cc1,-1,-1,0,3,-32*
O=S(=O)(c1ccc(C(F)(F)F)cc1)N1CCN(CCOc2ccccc2)CC1,18,-4,1,2,-39*
O=C(NCC1CCN(Cc2cccc(Cl)c2)CC1)Nc1cc(Cl)ccc1Cl,19,-1,2,-1,12
Cc1nn2c(-c3cccc(NC(=O)c4ccc(Cl)cc4)c3)nnc2c2ccccc12,0,-3,-1,42*,4
CC1CCN(c2nc(-c3ccccc3)c(C#N)c(=O)[nH]2)CC1,1,-8,1,0,-39*
COc1ccc(-c2ccc(-c3noc(-c4ccccc4)n3)c(OC)n2)cc1,3,-9,1,1,-46*
COc1ccc(C(CCNCc2ccc(OC(C)C)cc2)c2ccccc2OC)cc1 (stereo not given),59*,3,1,5,10
O=C(CCSc1ccc(Cl)cc1)c1ccco1,2,-6,-1,-2,-9
CCc1ccc2oc(C(=O)Nc3cccc(C(F)(F)F)c3)cc(=O)c2c1,3,1,0,45*,-16
O=C(Cc1ccccc1)Nc1ccccc1C(=O)N1CCCCC1,1,-2,0,-4,6
COc1ccc(CCNC(=O)Cn2c(=O)nc(-c3ccccc3)c3ccccc32)cc1OC,0,-1,-1,-4,-15
O=C(O)CSC1CC(=O)N(c2ccc(Br)cc2)C1=O (stereo not given),9,-5,0,40*,-4
COc1ccc(NC(=O)/C(C#N)=C\c2cc(C)n(-c3ccc(Oc4ccc([N+](=O)[O-])cn4)cc3)c2C)cc1,3,4,1,-18,9
COc1ccc(CNC(=O)COc2ccc(C(=O)c3ccc(F)cc3)cc2)cc1,10,-1,0,-6,-30*
Cc1ccc(S(=O)(=O)N2CCOC23CCN(C(=O)c2ccc(Cl)cc2Cl)CC3)cc1,22,-4,1,32*,-24
CC(=O)NCc1cc(Cl)c2cccnc2c1O,1,-6,1,-6,0
CCC(=O)Oc1ccc2ccccc2c1CNC(=O)c1ccccc1,2,5,-2,6,-40*
O=c1[nH]c2cccnc2n1Cc1ccco1,-2,-5,-1,1,-43*
CCN(CC)c1nc(C)c(C(=S)Nc2cc([N+](=O)[O-])ccc2Cl)s1,39*,-4,4,2,-3
CCOc1ccc(CNC(=O)c2cnc3sc(N4CCC(C)CC4)nn3c2=O)cc1OC,5,-1,0,6,-11
Cc1ccc(NC(=O)C2CCN(S(=O)(=O)c3ccc4c(c3)CCCN4C(=O)C3CCC3)CC2)cc1,1,-7,-1,-4,-48*
CC1CCN(CCCCOc2ccc([N+](=O)[O-])cc2)CC1,2,-2,1,8,-44*
C[C@@H]1CN(S(=O)(=O)c2ccc3c(c2)OCCO3)CCN1S(=O)(=O)c1c(F)cccc1F,2,1,0,0,-33*
CCC(NC(=S)NC1CCCCC1)c1ccc(C)cc1 (stereo not given),13,0,0,-2,-59*
COc1cccc(CNC(=O)c2cnc(N3CCCC3)nc2C)c1,3,-1,0,3,-5
SMILES,D1 ag,D1 PAM,TRHR ag,TRHR enhancer,D1 antag
COc1ccc(NC(=O)C(OC(=O)CNC(=O)c2ccccc2)c2ccccc2)cc1F (stereo not given),0,5,1,2,-6
CCNC(=O)C1CCCN(c2nnc(C)c3c(C)n(-c4ccc(C)cc4)nc23)C1 (stereo not given),4,-1,-1,2,2
O=C(Nc1ccc(Cl)c(C(F)(F)F)c1)c1ccco1,-1,-3,-1,3,-29
CCNC(=S)N(Cc1ccc2c(c1)OCO2)C1CC(=O)N(c2ccc(F)cc2)C1=O (stereo not given),5,-5,1,2,-60*
Cc1ccc(C)c(N2CCN(CCCNC(=O)Cn3ncc4c([nH]c5ccccc54)c3=O)CC2)c1,-2,4,0,4,-25
COc1ccc(S(=O)(=O)c2nnn(-c3ccccc3F)c2C)cc1,10,-4,0,-4,-8
CC(=O)Nc1cccc(-c2nnc(SCC(=O)c3cc([N+](=O)[O-])ccc3Cl)o2)c1,-1,-3,0,-10,-2

# Bioassay records deposited in PubChem by National Center for Advancing Translational Sciences (NCATS).
